From the supplement of paper PMC10981050

test system: MOLM14; assay: cell viability relative to vehicle control; higher = less cytotoxic; settings: 10 µM; SRSF2 genotype: SRSF2 wt/wt
Outline: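 Mutant clones made by CRISPR editing and their isogenic wild-type counterparts, from four leukaemia lines, were exposed to a single 10 µM dose of each library compound for 48 h. The supernatant was then removed and CellTiter-Glo luminescence was read. Viability was reported as percent of the on-plate vehicle control.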

SMILES | cell viability [%]
Cn1nc(C(C)(C)C)cc1C(=O)N[C@@H](Cc1cccc(Cl)c1)C(=O)NCC#N [Cathepsin Inhibitor 1] | 98.4
CCOC(=O)C1=C(C)NC(C)=C(C(=O)OC)C1c1cccc(Cl)c1Cl (stereo unspecified) [Felodipine (Plendil)] | 86.3
CC(C)=CCCC(C)(OC1OC(COC2OCC(O)C(O)C2O)C(O)C(O)C1O)C1CCC2(C)C1C(O)CC1C3(C)CCC(OC4OC(CO)C(O)C(O)C4O)C(C)(C)C3CCC12C (stereo unspecified) [Gynostemma Extract] | 102
CCNC(=O)[C@@H]1CCCN1C(=O)[C@H](CCCN=C(N)N)NC(=O)[C@H](CC(C)C)NC(=O)[C@@H](CC(C)C)NC(=O)[C@H](Cc1ccc(O)cc1)NC(=O)[C@H](CO)NC(=O)[C@H](Cc1c[nH]c2ccccc12)NC(=O)[C@H](Cc1cnc[nH]1)NC(=O)[C@@H]1CCC(=O)N1 [S3718 Leuprolide Acetate.cdx] | 105
Nc1ncnc2c1ncn2C1OC(COP(=O)(O)OP(=O)(O)O)C(O)C1O (stereo unspecified) | 95
O=CO [Formate] | 106
COc1cc2c(=O)c(-c3ccc(O)cc3)coc2cc1O[C@@H]1O[C@H](CO)[C@@H](O)[C@H](O)[C@H]1O [Glycitin] | 103
Nc1nc(-c2nn(Cc3ccccc3F)c3ncccc23)ncc1C1CC1 | 104
O=C(O)c1cc2cccc([N+](=O)[O-])c2[nH]1 | 101
C=C1CC[C@H]2O[C@]2(C)CC[C@@H]2[C@@H]1CC2(C)C [Caryophyllene oxide] | 107
CC(C)c1ccc(C=O)cc1 [4-Isopropylbenzaldehyde] | 94.9
